{"source": "PubChem BioAssay AID540356", "about": "(Broad Institute, 2011)", "note": "Screen size: about 2,500 compounds; about 360 (14%) were called active.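 The calls were made as follows: active = signal-lowering compounds whose fitted half-maximal concentration AC50 is no higher than ten times their top tested concentration; inconclusive = flat curve with 30 to 70% inhibition, or poor fit; inactive = flat within 30%, signal increase, or AC50 above limit.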 Only a sample is shown.", "data": [{"assay": "HRP/luminol detection interference without ALR, dose response, artefact control for ALR inhibitor project, biochemical, luminescence, no ALR or DTT, cherry-pick (AID 540356)", "details": "HRP/H2O2 luminol luminescence counterscreen; series mostly up to 10 µM", "values": [{"compound": "O=C(Cn1cc(C(F)(F)F)ccc1=O)N/N=C/c1ccc(O)cc1", "AC50": "inactive"}, {"compound": "O=C(Nc1ccc(O)cc1)c1ccc(C(=O)c2ccccc2)o1", "AC50": "inactive"}, {"compound": "COc1cc(-c2csc(CCn3nc(C)cc3C)n2)cc(OC)c1OC", "AC50": "inactive"}, {"compound": "c1ccc(NNC2=NCCCCC2)cc1", "AC50": "6.06 µM (active)"}, {"compound": "O=C(Cn1cnc2ccccc21)N/N=C/c1ccccn1", "AC50": "inactive"}, {"compound": "Cc1cc(C)nc(Sc2c(C)nn(-c3ccccc3)c2C)n1", "AC50": "inactive"}, {"compound": "N#CC1=C(N)Oc2n[nH]c(-c3cccs3)c2C1c1ccco1", "note": "(stereo not given)", "AC50": "inactive"}, {"compound": "CCN(CCCNS(=O)(=O)c1ccc2c(c1)CCN2C(C)=O)c1cccc(C)c1", "AC50": "inactive"}, {"compound": "Cc1cc(O)c(Sc2ncn[nH]2)cc1NS(=O)(=O)c1ccc(Cl)cc1", "AC50": "inactive"}, {"compound": "COc1cc(/C=N/Nc2ccccc2)ccc1O", "AC50": "inactive"}, {"compound": "Cc1cccc(C(=O)Nc2ccc(O)cc2)c1", "AC50": "inactive"}, {"compound": "CC(=O)N/N=C/c1cc(C)n(-c2ccc(Br)cc2)c1C", "AC50": "inactive"}, {"compound": "COc1cc(/C=N/N2C(C)CCCC2C)cc(Br)c1O", "note": "(stereo not given)", "AC50": "inactive"}, {"compound": "COc1cccc(OC)c1C(=O)N1CCN=C1SCc1cccnc1", "AC50": "inactive"}, {"compound": "Cc1occc1C(=O)NCCCCc1ccccc1", "AC50": "inactive"}, {"compound": "Nc1ccc(-c2nc3ccccc3[nH]2)cc1", "AC50": "inactive"}, {"compound": "CSCc1ccc(C(=O)NC(C)c2ccc(-n3ccnc3)cc2)cc1", "note": "(stereo not given)", "AC50": "inactive"}, {"compound": "N/C(=N/O)c1ccccc1N1CCC(Cc2ccccc2)CC1", "AC50": "inactive"}, {"compound": "O=S(=O)(c1ccc2ccccc2c1)N1CCN=C1SCc1cccnc1", "AC50": "inactive"}, {"compound": "Nc1ccc2oc(-c3cccs3)nc2c1", "AC50": "inactive"}, {"compound": "Cc1ccc2nc(C)cc(N/N=C/c3ccccc3O)c2c1", "AC50": "inactive"}, {"compound": "c1ccc2c(-c3csc(-c4ccncc4)n3)c[nH]c2c1", "AC50": "inactive"}, {"compound": "CCc1cc(C(=O)c2ccc(OC)cc2)c(NC(=O)CC(C)(C)CC(=O)O)s1", "AC50": "inactive"}, {"compound": "C(=C\\c1nc2ccccc2[nH]1)/c1ccccc1", "AC50": "inactive"}, {"compound": "CCn1c(-c2ccccc2O)n[nH]c1=S", "AC50": "inactive"}, {"compound": "CN(C)c1ccc(NC(=O)CCn2c(=S)oc3ccccc32)cc1", "AC50": "inactive"}, {"compound": "COc1cc(-c2nc(=S)[nH][nH]2)cc(OC)c1OC", "AC50": "3.9 µM (active)"}, {"compound": "Cc1cc(C)nc(NNC(=O)c2ccccc2O)n1", "AC50": "inactive"}, {"compound": "COc1ccc(-c2csc(Nc3ccc(S(=O)(=O)Nc4cc(C)on4)cc3)n2)cc1", "AC50": "inactive"}, {"compound": "ClCc1csc(-c2ccc(Cl)cc2)n1", "AC50": "inactive"}, {"compound": "NNC(=O)c1cc(-c2ccccc2)sc1N", "AC50": "inactive"}, {"compound": "COc1cccc(/C=N/n2c(-c3cc(C)[nH]n3)n[nH]c2=S)c1OC", "AC50": "inactive"}, {"compound": "Cn1c(=O)c2c(nc(N/N=C/c3ccncc3)n2Cc2ccccc2)n(C)c1=O", "AC50": "inactive"}, {"compound": "COc1ccc(Cc2nc3ccccc3n2CC(=O)N/N=C/c2ccc(O)cc2)cc1OC", "AC50": "inactive"}, {"compound": "Cc1cccc(N2CC(C(=O)Nc3ccccc3N3CCCC3)CC2=O)c1C", "note": "(stereo not given)", "AC50": "inactive"}]}]}
